Results filed as inconclusive are left out. Active and inactive are the calls of the source. The calls were made as follows, unless noted: active = hit-call score of the fitted dose curve at least 0.9, where 1 is the maximum; inconclusive = response in the unintended direction; inactive = score below 0.9.
Assays:
[1] = Tanguay_ZF_120hpf_PIG_legacy: (Legacy) Oregon State University Tanguay Lab 120 Hour Post-fertilization zebrafish Assay for Pigmentation Malformation (AID 2283650)
Outline: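 Brightfield scoring of pigmentation malformation at 120 hpf, recorded as binary present/absent per larva. Exposure: dechorionated 5D wild-type embryos, one per well, static from 6 hpf at 28C, final DMSO 0.64% (vol/vol). Dead embryos not scored.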

[2] = Tanguay_ZF_120hpf_CIRC_legacy: (Legacy) Oregon State University Tanguay Lab 120 Hour Post-fertilization zebrafish Assay for Circulatory Malformation (AID 2283651)
Outline: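 Binary circulatory malformation call at 120 hpf by brightfield imaging of zebrafish larvae; chorion removed at 4 hpf, static exposure from 6 hpf in sealed dark plates at 28C, final DMSO 0.64%; non-mortality endpoints skipped if embryo died.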

[3] = Tanguay_ZF_120hpf_SWIM_legacy: (Legacy) Oregon State University Tanguay Lab 120 Hour Post-fertilization zebrafish Assay for Swim Bladder Malformation (AID 2283654);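 also: swim bladder malformation in each larva scored yes or no under brightfield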
Outline: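 Tropical 5D embryos dechorionated at 4 hpf; 1 embryo/well from 6 hpf; static, sealed, dark exposure at 28C until 120 hpf; final DMSO 0.64%; 5uM trimethyltin chloride positive control; swim bladder defect recorded yes/no; dead embryos not scored.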

[4] = Tanguay_ZF_120hpf_TRUN_legacy: (Legacy) Oregon State University Tanguay Lab 120 Hour Post-fertilization zebrafish Assay for Truncated Body (AID 2283655)
Outline: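 Whole-embryo zebrafish screen: dechorionated 5D embryos, static exposure 6–120 hpf, 28C, sealed foil-covered plates, 0.64% DMSO. Binary truncation call; gain of signal versus DMSO baseline.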

[5] = CCTE_Padilla_ZF_144hpf_TERATOSCORE: (Legacy) CCTE's 144 Hour Post-fertilization zebrafish Assay Teratoscore, Padilla Lab (AID 2283679; active = hit-call score of the fitted dose curve at least 0.9, where 1 is the maximum; inactive = score below 0.9;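 as to AC50: zebrafish embryos with chorions exposed by immersion from 6-8 hpf to 5 dpf with daily renewal; teratogenicity score from eye scoring of death hatching and malformations at 144 hpf; higher score means more developmental defects relative to DMSO baseline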)
Outline: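 Larvae scored by eye at 144 hpf for death, hatching and malformations after a day in clean Hanks'. Before that, daily-renewed exposure at 80 uM (0.4% DMSO, 26C) from roughly 6-8 hpf through 5 dpf, 4 embryos per chemical.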

[6] = STM_H9_OrnithineISnorm_perc: Stemina devTOX quickPredict H9 human embryonic stem cell (hESC)-based Assay for Ornithine (ORN) Metabolite Biomarker, Normalized (AID 2283712; active = hit-call score of the fitted dose curve at least 0.9, where 1 is the maximum; inactive = score below 0.9;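 also: ornithine released into spent medium during last day measured by mass spectrometry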)
Outline: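 Ornithine in spent medium from the last 24 h of a 72 h exposure, deproteinised and quantified by UPLC-HRMS against an isotope-labelled internal standard, expressed relative to 0.1% DMSO. Pluripotent H9 cells; compound refreshed every 24 h.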

[7] = STM_H9_CystineISnorm_perc: Stemina devTOX quickPredict H9 human embryonic stem cell (hESC)-based Assay for Cystine (CYSS) Metabolite Biomarker, Normalized (AID 2283713; active = hit-call score of the fitted dose curve at least 0.9, where 1 is the maximum; inactive = score below 0.9)
Outline: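 Cystine in spent media from the last 24 h of a 72 h H9 hESC exposure (daily re-dosing), measured by UPLC-HRMS. Values normalized to isotopic internal standard, then to 0.1% DMSO; viability via CellTiter-Fluor.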

[8] = STM_H9_OrnCyssISnorm_ratio: Stemina devTOX quickPredict H9 human embryonic stem cell (hESC)-based Assay for Ornithine (ORN):Cystine (CYSS) Ratio (AID 2283714)
Outline: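 UPLC-HRMS of spent media: ORN/CYSS ratio of internal-standard-normalized percentages, DMSO (0.1%) baseline. Pluripotent H9 hESCs, 72h exposure, daily re-dosing with fresh media; last 24h media collected.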

[9] = Tanguay_ZF_120hpf_ActivityScore_legacy: (Legacy) Oregon State University Tanguay Lab 120 Hour Post-fertilization zebrafish Assay Score for Activity (AID 2283742);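 as to AC50: dechorionated Tropical 5D wild-type zebrafish embryos held singly per well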
Outline: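 Dechorionated 5D embryos, one per well, static exposure 6–120 hpf, 28C, sealed and dark; final DMSO 0.64% (vol/vol). Brightfield binary scoring of mortality plus 18 endpoints; gain-of-signal fit versus DMSO baseline.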

[10] = Tanguay_ZF_120hpf_NC_legacy: (Legacy) Oregon State University Tanguay Lab 120 Hour Post-fertilization zebrafish Assay for Notochord and Tail Malformation (AID 2283656)
Outline: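 Binary scoring of notochord distortion by brightfield microscopy; embryos dying were not scored. Wild-type Tropical 5D embryos, chorion removed, exposed singly and statically from 6 to 120 hpf, 28C, sealed, 0.64% DMSO.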

[11] = test system: Thyroperoxidase (TPO), gene 54314; experiment: CCTE_Simmons_AUR_rTPO: CCTE's Amplex UltraRed Assay for Thyroperoxidase (TPO) Inhibition, Simmons Lab (AID 2283662);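 as to AC50: potency for loss of signal meaning inhibition of peroxidase activity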
Outline: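 Cell-free peroxidase activity assay using rat thyroid gland microsomes with excess H2O2 (300 uM) and 25 uM Amplex UltraRed. Compounds tested from 5 nM to 87.5 uM; fluorescence measured after 30 min at 37C, analysed relative to DMSO baseline.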

[12] = CCTE_Simmons_CellTiterGLO_HEK293T: Viability Assessment in CCTE's Assays for Thyroperoxidase (TPO) Inhibition, Simmons Lab (AID 2283665);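 as to AC50: cells exposed to compound for 24 h before readout; actives reduce ATP signal below DMSO vehicle meaning cytotoxicity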
Outline: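 Luciferase-coupled ATP content after 24 h exposure gives viability; 8-point series from 5 nM to 87.5 uM final in 0.5% DMSO. Human HEK293T cells, 1% FBS medium, three biological replicates, dichlone positive control.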

[13] = Tanguay_ZF_120hpf_TR_legacy: (Legacy) Oregon State University Tanguay Lab 120 Hour Post-fertilization zebrafish Assay for Touch Response (AID 2283667)
Outline: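 Binary touch-response call at 120 hpf, analysed as gain of signal versus DMSO baseline. Wild-type 5D larvae, static exposure at 28C, 0.64% DMSO final; 5uM trimethyltin chloride as positive control.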

[14] = test system: Thyroperoxidase (TPO), gene 445522; experiment: CCTE_Simmons_GUA_TPO: CCTE's Guaiacol Assay for Thyroperoxidase (TPO) Inhibition, Simmons Lab (AID 2283750)
Outline: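 Porcine thyroid microsomes (25 ug) in 200mM potassium phosphate, preincubated 30 s at 37C with compound (8 concentrations, 5 nM–87.5 uM) and 35mM guaiacol; 1mM H2O2 starts reaction. Absorbance change at 450nm over first 80 s; loss of signal versus DMSO, three replicates.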

With CCCCCCCCCCCCCN1CC(C)OC(C)C1 (stereo not given) the outcome [1] was “inactive”, the outcome [2] was “inactive” and the outcome [3] was “inactive”. For the same compound, the outcome [4] was “inactive”, the AC50 [5] was 90.1 µM (active) and the outcome [6] was “inactive”. For the same compound, the AC50 [7] was 2.78 µM (active), the AC50 [8] was 2.62 µM (active) and the outcome [9] was “inactive”.
In the case of Cc1ccc(N=C=O)cc1N=C=O, the outcome [2] is reported as “inactive”, the outcome [4] is reported as “inactive” and the outcome [10] is reported as “inactive”. The AC50 [11] was 16.9 µM (active), the outcome [12] was “inactive” and the outcome [9] was “inactive”.
With CC(C)(O)c1cnn2c(-c3ccc(F)c(-c4c(F)cccc4C#N)c3)cnc2n1 the outcome [1] was “inactive”, the outcome [2] was “inactive” and the outcome [3] was “inactive”. The outcome [4] was “inactive”, the outcome [13] was “inactive” and the outcome [9] was “inactive”.
With Nc1ccc(N=Nc2ccccc2)cc1 the outcome [2] was “inactive”, the outcome [3] was “inactive” and the outcome [4] was “inactive”. For the same compound, the AC50 [11] was 2.53 µM (active), the AC50 [12] was 40.2 µM (active) and the outcome [13] was “inactive”. The AC50 [5] was 33.9 µM (active) and the outcome [9] was “inactive”.
With OCCOCCO the outcome [1] was “inactive”, the outcome [3] was “inactive” and the outcome [4] was “inactive”. For the same compound, the outcome [10] was “inactive”, the outcome [13] was “inactive” and the outcome [5] was “inactive”. The outcome [9] was “inactive”.
In the case of CC(C)(C)OOC(=O)c1ccccc1, the outcome [1] is reported as “inactive”, the outcome [2] is reported as “inactive” and the outcome [3] is reported as “inactive”. The outcome [4] was “inactive” and the outcome [9] was “inactive”.
With CCOc1cccc(C2(N3CCN(c4ccccc4)CC3)CCC(C)CC2)c1 (stereo not given) the outcome [1] was “inactive”, the outcome [2] was “inactive” and the outcome [3] was “inactive”. For the same compound, the outcome [4] was “inactive”, the outcome [10] was “inactive” and the outcome [9] was “inactive”.
In the case of c1ccc(NNc2ccccc2)cc1, the outcome [1] is reported as “inactive”, the outcome [2] is reported as “inactive” and the outcome [4] is reported as “inactive”. For the same compound, the outcome [10] was “inactive”, the outcome [11] was “inactive” and the AC50 [12] was 19.1 µM (active). For the same compound, the outcome [9] was “inactive”.
For O=C1CCCO1, the outcome [1] was “inactive”, the outcome [2] was “inactive” and the outcome [3] was “inactive”. The outcome [4] was “inactive”, the outcome [13] was “inactive” and the outcome [6] was “inactive”. For the same compound, the outcome [7] was “inactive” and the outcome [9] was “inactive”.
In the case of Nc1ccc(Oc2ccc(N)cc2)cc1, the outcome [1] is reported as “inactive”, the outcome [2] is reported as “inactive” and the outcome [3] is reported as “inactive”. The outcome [10] was “inactive”, the AC50 [11] was 0.831 µM (active) and the outcome [12] was “inactive”. For the same compound, the AC50 [6] was 59.5 µM (active), the outcome [7] was “inactive” and the AC50 [8] was 50.2 µM (active). For the same compound, the outcome [9] was “inactive” and the AC50 [14] was 0.366 µM (active).
For O=C(N[C@H](c1ccccc1)[C@@H]1CN2CCC1CC2)c1c(Cl)ccc(C(F)(F)F)c1Cl, the outcome [1] was “inactive”, the AC50 [5] was 50.8 µM (active) and the AC50 [9] was 28.3 µM (active).
For Nc1ccc(Cc2ccc(N)cc2)cc1, the outcome [1] was “inactive”, the outcome [3] was “inactive” and the outcome [10] was “inactive”. The AC50 [11] was 0.0776 µM (active), the outcome [12] was “inactive” and the outcome [13] was “inactive”. The outcome [9] was “inactive” and the AC50 [14] was 0.352 µM (active).
For CC(C)(OOC(C)(C)c1ccccc1)c1ccccc1, the outcome [1] was “inactive”, the outcome [2] was “inactive” and the outcome [3] was “inactive”. For the same compound, the outcome [4] was “inactive”, the outcome [10] was “inactive” and the AC50 [5] was 15.4 µM (active). For the same compound, the outcome [9] was “inactive”.
In the case of Oc1ccccc1Cl, the outcome [1] is reported as “inactive”, the outcome [2] is reported as “inactive” and the outcome [3] is reported as “inactive”. For the same compound, the outcome [4] was “inactive”, the outcome [11] was “inactive” and the outcome [12] was “inactive”. The outcome [9] was “inactive”.
With c1ccc2c(c1)oc1ccccc12 the outcome [1] was “inactive”, the outcome [2] was “inactive” and the outcome [4] was “inactive”. For the same compound, the outcome [10] was “inactive”, the outcome [13] was “inactive” and the outcome [9] was “inactive”.
With Clc1ccc(C(c2ccc(Cl)cc2)C(Cl)Cl)cc1 the outcome [2] was “inactive”, the outcome [3] was “inactive” and the outcome [4] was “inactive”. For the same compound, the outcome [10] was “inactive”, the outcome [13] was “inactive” and the AC50 [5] was 20.3 µM (active). For the same compound, the outcome [6] was “inactive”, the outcome [7] was “inactive” and the outcome [8] was “inactive”. For the same compound, the outcome [9] was “inactive”.
In the case of [Cl-].[Cl-].[Hg+2], the AC50 [1] is reported as 1.05 µM (active), the AC50 [2] is reported as 3.58 µM (active) and the AC50 [3] is reported as 1.02 µM (active). For the same compound, the AC50 [4] was 3.83 µM (active), the AC50 [12] was 0.939 µM (active) and the AC50 [13] was 1.15 µM (active). For the same compound, the AC50 [5] was 0.0826 µM (active), the AC50 [6] was 1.34 µM (active) and the AC50 [7] was 0.882 µM (active). For the same compound, the AC50 [8] was 0.995 µM (active), the AC50 [9] was 4.32 µM (active) and the AC50 [14] was 389 µM (active).
In the case of CC(C)(C)OOC(C)(C)CCC(C)(C)OOC(C)(C)C, the outcome [1] is reported as “inactive”, the outcome [2] is reported as “inactive” and the outcome [3] is reported as “inactive”. For the same compound, the outcome [4] was “inactive”, the outcome [10] was “inactive” and the outcome [9] was “inactive”.
In the case of CC(C)N(Cc1ccccc1)C(=O)C(C)(C)C, the outcome [2] is reported as “inactive”, the outcome [3] is reported as “inactive” and the outcome [4] is reported as “inactive”. For the same compound, the outcome [10] was “inactive” and the outcome [9] was “inactive”.
For CCCCOC(=O)c1ccccc1C(=O)OCc1ccccc1, the outcome [2] was “inactive”, the outcome [4] was “inactive” and the outcome [10] was “inactive”. The outcome [11] was “inactive”, the AC50 [12] was 8.68 µM (active) and the AC50 [5] was 1.55 µM (active). For the same compound, the outcome [6] was “inactive”, the AC50 [7] was 32.6 µM (active) and the AC50 [8] was 34.6 µM (active). The outcome [9] was “inactive”.
With O=C(O)C1C2CCC(O2)C1C(=O)O (stereo not given) the outcome [2] was “inactive”, the outcome [3] was “inactive” and the outcome [10] was “inactive”. The outcome [9] was “inactive”.
For CC(C)(C)C(O)(CCc1ccc(Cl)cc1)Cn1cncn1 (stereo not given), the outcome [1] was “inactive”, the outcome [3] was “inactive” and the outcome [10] was “inactive”. For the same compound, the AC50 [5] was 52 µM (active), the AC50 [6] was 79.1 µM (active) and the AC50 [7] was 30.1 µM (active). The AC50 [8] was 45 µM (active) and the outcome [9] was “inactive”.
For OCCCBr, the outcome [3] was “inactive”, the outcome [4] was “inactive” and the outcome [10] was “inactive”. For the same compound, the outcome [13] was “inactive”, the outcome [5] was “inactive” and the outcome [6] was “inactive”. The outcome [7] was “inactive”, the outcome [8] was “inactive” and the outcome [9] was “inactive”.
In the case of CCN(CC)N=O, the outcome [1] is reported as “inactive”, the outcome [3] is reported as “inactive” and the outcome [4] is reported as “inactive”. For the same compound, the outcome [10] was “inactive”, the outcome [6] was “inactive” and the outcome [7] was “inactive”. For the same compound, the outcome [9] was “inactive”.
In the case of C[N+](C)(C)CC1CO1 (stereo not given), the outcome [1] is reported as “inactive”, the outcome [3] is reported as “inactive” and the outcome [4] is reported as “inactive”. For the same compound, the outcome [10] was “inactive”, the AC50 [6] was 21 µM (active) and the AC50 [7] was 11 µM (active). The AC50 [8] was 16.5 µM (active) and the outcome [9] was “inactive”.
For c1ccc(N=Nc2ccccc2)cc1, the outcome [10] was “inactive” and the outcome [9] was “inactive”.

— PubChem BioAssay (EPA / NIEHS)
